Assay outcomes deposited in PubChem by National Center for Advancing Translational Sciences (NCATS).
PNC inhibitor: blocks assembly of the perinucleolar compartment. PC3M PTB-GFP, PNC prevalence imaging, 16 h; active compounds read low. activity change (PNC), negative = inhibition, % at 10 µM. hit rate 3.1% among 140,000;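 active = readout at or below -70, meaning at least 70% loss of cells showing the perinucleolar compartment, a nuclear body marking cancer cells; inconclusive = readout between -30 and a set limit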;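 also: plate controls were DMSO wells for no effect and camptothecin positive control wells for full effect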
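Compounds are pinned in duplicate onto adhered PC3M cells stably expressing GFP-tagged PTB and incubated 16 h at 37 C. Cells are then fixed, nuclei stained with Hoechst, and PNC-positive cells counted.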
HPGD block: HPGD (human) dehydrogenase inhibition. P15428. purified HPGD, NADH fluorescence kinetic, PGE2 substrate. Potency, µM, inactives show top-dose activity change, negative = inhibition, actives largely listed as inhibitors. hit rate 4.3% among 150,000. AID 894; also: potency is read from the fitted curve at half-maximal effect
Target sequence (P15428 whole entry, looked up): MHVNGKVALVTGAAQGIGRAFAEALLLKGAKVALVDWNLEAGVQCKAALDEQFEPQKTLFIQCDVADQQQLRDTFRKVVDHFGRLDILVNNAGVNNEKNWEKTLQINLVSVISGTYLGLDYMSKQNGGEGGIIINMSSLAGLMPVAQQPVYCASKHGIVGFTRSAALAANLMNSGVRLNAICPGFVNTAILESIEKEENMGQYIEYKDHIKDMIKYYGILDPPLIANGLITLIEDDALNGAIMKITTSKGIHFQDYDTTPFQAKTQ
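NADH formation kinetics: reaction with 30 uM PGE2 and 1 mM NAD+ (final), 20 nM enzyme, Tris-HCl pH 8 with Tween 20, after 15 min compound preincubation at room temperature. Fluorescence change, last versus first of five reads.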
ALDH1A1 inh: ALDH1A1 (human) enzyme inhibition. Potency, µM (doses to about 75.3 µM), for the others: top-dose activity, negative = inhibition, usual class: inhibitors. Purified ALDH1A1, NADH fluorescence, propionaldehyde substrate. P00352. hit rate 7.3% among 220,000;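 also: potency is read from the fitted curve at half-maximal effect; plate controls were no enzyme wells and a reference inhibitor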
Numbers without * were called inactive; ? = inconclusive; nt = no result given; [ ] = remark or other dose. In the library only some 11% were active in any assay of this set; here they are far more common. Unless noted, calls follow the shape of the dose curve; as a rule, active = well fitted inhibition curve with a large enough effect (not every such curve was filed as active); inconclusive = small, poorly fitted or top-dose-only effect, or another doubt; inactive = no such curve, though single readings can be large or run the other way. Unless noted, % is scaled to controls: 0 for no effect and ±100 for the full control effect.

SMILES	PNC inhibitor	HPGD block	ALDH1A1 inh
CCCOC(=S)N/C(=N\S(=O)(=O)c1ccccc1)c1ccccc1	-22.1	28.2µM*	14.1µM*
OC(CN1CCN(c2ccccc2)CC1)c1ccc2c(c1)CCN2 (configuration not stated)	40.3	-5.8%	7.08µM*
N#CCCn1c(=O)c(CCc2ccccc2)nc2cnc(Oc3cccc(Cl)c3)nc21	nt	0.2%	10µM*
COc1ccc(NS(=O)(=O)c2cc(NC(=O)c3ccco3)ccc2N2CCCCC2)cc1	29.5	-22.3%	?
CC(=O)Nc1ccc(S(=O)(=O)NCC2CCC(C(=O)N3CCCCCC3)CC2)cc1 (configuration not stated)	38.2	7.08µM*	22.4µM*
CSc1ccc(NC(=O)CC(C)=O)cc1	-11.8	-4.1%	-3.5%
O=C(CN1C(=O)NC2(CCCc3ccccc32)C1=O)Nc1cccc(S(=O)(=O)N2CCCCC2)c1 (configuration not stated)	?	0.8%	-2.0%
Cn1c(=O)c2c(nc(CN3CCc4ccccc4C3)n2Cc2cccc(Cl)c2)n(C)c1=O	-9.4	?	?
CCc1ccc(Nc2nnc(SC3CCOC3=O)s2)cc1 (configuration not stated)	-23.9	-9.3%	?
COc1cc(OC)c(C2=NOC(C(=O)N3CCc4ccccc4C3)C2)cc1Cl (configuration not stated)	6.7	11.2µM*	-11.9%
CCOc1ccc(NS(=O)(=O)N(C)C)cc1	?	-27.5%	-0.5%
CC[N+](CC)(CCNC(=O)C(=O)NCC[N+](CC)(CC)Cc1ccccc1Cl)Cc1ccccc1Cl	nt	-4.0%	3.6%
Cn1nnc2cc(C(=O)Nc3ccc4ccccc4c3)ccc21	nt	nt	14.2%
Cn1c(=O)c2c(nc(N3CCOCC3)n2CC(=O)c2ccccc2)n(C)c1=O	?	-13.6%	-1.3%
CCC(=O)Nc1cccc(NC(=S)NC(=O)c2ccccc2)c1	48.2	-6.7%	?
C=C(C)CSC1=C(C#N)C(c2ccccc2)CC(=O)N1 (configuration not stated)	nt	25.1µM*	6.31µM*
COc1ccc(/C=C2/CCc3ccccc3C2=O)cc1OC	-13.8	-15.8%	-13.9%
C=C(C)C(O)/C=C/c1ccc(C(F)(F)F)cc1 (configuration not stated)	nt	-1.1%	-5.0%
O=C(COC(=O)c1cccc(C(F)(F)F)c1)NCc1ccccc1	107.1	-1.9%	7.7%
O=C(O)Cn1cc(C(=S)N2CCOCC2)c2ccccc21	?	17.8µM*	18.9µM*
CCOC(=O)N/N=C1/C[C@@H](O)[C@@H](O)[C@@H]2[C@@H]3C(=O)N(C(C)(C)C)C(=O)[C@H]3CC[C@H]12	nt	nt	-2.8%[13.5 µM]
O=C1C=CC(=O)N1CCNc1ncc(C(F)(F)F)cc1Cl	nt	nt	0.631µM*
COC(=O)c1cc(NS(=O)(=O)c2ccc(N3CCC(C)CC3)c([N+](=O)[O-])c2)cc(C(=O)OC)c1	2.9	-20.4%	-5.8%
CC(C)CC1OCCC=CC1C (configuration not stated)	nt	nt	6.4%[13.5 µM]
Cn1c(=O)c2c(ncn2CC(=O)Nc2cccc(S(=O)(=O)Nc3ccccc3F)c2)n(C)c1=O	nt	nt	7.94µM*
SMILES	PNC inhibitor	HPGD block	ALDH1A1 inh
CCCCn1c(SCC(=O)NCc2ccco2)nc2ccccc2c1=O	-8.2	-10.5%	-6.3%
Cc1ccc(NC(=O)CN(C)C(=O)CSc2nc3ccccc3c(=O)n2Cc2ccco2)cc1	-20.3	nt	3.6%
CN(C)c1cccc2c1C(=O)c1ccccc1C2=O	89.0	-5.9%	?
CNC(=O)NC(=O)C(C)OC(=O)c1cc2c(s1)CCCCC2 (configuration not stated)	?	-3.6%	11.4%
COc1cccc(C2CC(=O)N3CN(c4cccc(Cl)c4C)CSC3=C2C#N)c1OC (configuration not stated)	?	7.94µM*	3.16µM*
CC(=O)C1=C(C)NC(=O)CC1c1ccc(F)cc1 (configuration not stated)	nt	nt	1.2%
CC(SCC(=O)NC(C)C1CC2CCC1C2)C(=O)O (configuration not stated)	26.4	-8.2%	-8.2%
OC(c1ccccc1)C1CN(Cc2ccccc2)CCC1(O)c1ccccc1 (configuration not stated)	11.2	-13.9%	20µM*
CC(C)Cn1c(N)c(C(=O)COC(=O)C2=COCCO2)c(=O)n(C)c1=O	14.6	-14.7%	-1.2%
CCOc1ccc(/C=C2\SC(=S)N(CC(=O)N(CCO)C(C)(C)C)C2=O)cc1	nt	nt	-10.6%
COc1cccc(NC(=O)COC(=O)CNS(=O)(=O)c2c(F)cccc2F)c1	177.8	-15.4%	-14.2%
CN1CCN(CCCNC(=O)C2CC(=O)N(C3CCCCC3)C2)CC1 (configuration not stated)	?	-0.1%	0.4%
Cc1cc(NC(=O)CN2CC3CC(C2)c2cccc(=O)n2C3)nc2c1c(=O)oc1ccccc12 (configuration not stated)	?	-0.3%	28.2µM*
CCCNC(=O)OC[C@H]1O[C@@H](CCO/N=C2/[C@H]3O[C@@H]3[C@@H](O)[C@H]3[C@H]2CCn2c(=O)n(-c4ccccc4)c(=O)n23)C=C[C@@H]1Oc1ccc(OC)cc1	nt	nt	-14.5%[13.5 µM]
CCC1CCCCN1C(=O)CCc1nnc(C2CCCCC2)o1 (configuration not stated)	nt	nt	-9.0%
Cc1ccccc1OCCc1c(C)[nH]c(=S)[nH]c1=O	nt	nt	20µM*
CC(=O)Nc1cccc(-c2csc(Nc3ccc(C)cn3)n2)c1	-1.8	-25.2%	10.3%
